Common to all, as to experiment: NCI-60 one-dose screen, 48 h (100 = growth as untreated, 0 = no growth, -100 = all killed)
What all share (settings): 10 µM unless noted

The subject of assay [1] is T-47D breast.
The test system of assay [2] is BT-549 breast.
Assay [3] relates to MDA-MB-435 melanoma.
Assay [4] deals with SW-620 colon.
Assay [5] concerns MCF7 breast.
The test system of assay [6] is HCT-116 colon.
In assay [7] the test system is HCC-2998 colon.
Assay [8] concerns KM12 colon.

The panel holds about 83,000 compounds, 20% with a hit somewhere; the sample as a whole holds those more often.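 For each line, cells grew in 96-well plates with the test compound present at a single concentration for 48 hours.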 A number with no mark means an inactive call. Calls of active or inactive are those of the source. The calls were made as follows: active = growth percent below 10; inactive = the rest.

On to `CCN1C(=S)N(c2ccccc2)C2C1NN=c1s/c(=C3\C(=O)N(C(C)C)c4ccccc43)c(=O)n12` (configuration not stated), for which the growth in assay [1] was 62.8%; in assay [2] it was 96.6%; in assay [3], 93.3%; in assay [4], 75.6%; in assay [5], 64.7%; in assay [6], 41.7%. For the same molecule, the values for the growth in assay [7] and in assay [8] were 109% and 81.7%, respectively.

In the case of `CCCCCN1C(=O)/C(=c2\sc3n(c2=O)C2C(NN=3)N(CC)C(=O)N2CC)c2ccccc21` (configuration not stated), the growth in assay [1] was 23.3%; in assay [2] it was 19.5%; in assay [3], -60.1% (active); in assay [4], -42.1% (active); in assay [5] it was 12%; in assay [6], -72.1% (active). Moreover, the growth was -17.1% (active) in assay [7] and -52.9% (active) in assay [8].

Consider `C#COc1cccc(Nc2c(C#N)cnc3ncc(NC(=O)CCl)cc23)c1`, for which the growth is 4.8% [6.25 µM] (active) in assay [1]; 40.3% [6.25 µM] in assay [2]; 41.4% [6.25 µM] in assay [3]; 9.61% [6.25 µM] (active) in assay [4]; 5.39% [6.25 µM] (active) in assay [5]; -3.66% [6.25 µM] (active) in assay [6]. For the same molecule, the values for the growth in assay [7] and in assay [8] were 31.7% [6.25 µM] and 31.4% [6.25 µM], respectively.

Consider `c1cnc2c(-c3nc4ccc5[nH]ncc5c4c4c3CCCC4)c[nH]c2c1`, for which the growth in assay [1] was 38.1%; in assay [2], 72.5%; in assay [3], 51.9%; in assay [4], 18.9%; in assay [5], 9.3% (active); in assay [6] it was 0.564% (active). Also, the growth in assay [7] was 54.7%; in assay [8] it was 26.9%.

For `Oc1c(Br)cc(Br)c2ccc(Cn3cc(-c4ccc(C(F)(F)F)cc4)nn3)nc12`, the growth in assay [1] was 46.2%; in assay [2] it was 72.6%; in assay [3], 48.2%; in assay [4], -16.3% (active); in assay [5], 27.9%; in assay [6] it was -0.0235% (active). The figures for the growth in assay [7] and in assay [8] were 117% and 104%, respectively.

For `Cc1ccc(-c2nc(N3CCCNCC3)c3oc(-c4ccc(C)cc4)nc3n2)cc1`, the growth in assay [1] is -46% (active); in assay [2], 90.2%; in assay [3], 70.8%; in assay [4], -49.7% (active); in assay [5] it was -64.8% (active); in assay [6], 27.5%. Also, the growth in assay [7] is 40.9%; in assay [8] it was 11.3%.

For the molecule `COc1ccc(NC2=C(I)C(=O)c3ncccc3C2=O)cc1`, the growth in assay [1] was -32.7% (active); in assay [2], -6.34% (active); in assay [3], -88.9% (active); in assay [4] it was -60.6% (active); in assay [5], -53.5% (active); in assay [6], 2.09% (active). Further, the growth in assay [7] was 47.6%; in assay [8], 15.3%.

Consider `Cn1ccnc1C(=O)/C=C/c1ccc(C(=O)Nc2ccccc2O)cc1`, for which the growth in assay [1] is 2.47% (active); in assay [2], 28.4%; in assay [3] it was 69.3%; in assay [4], 10.3%; in assay [5] it was 10.2%; in assay [6] it was 11.6%. Besides, the growth in assay [7] was 82.7%; in assay [8], 15.2%.

For the molecule `COc1ccc2[nH]c(C(=O)N3CCN(C(=O)OCc4ccc5c(Cl)cc(Cl)c(O)c5n4)CC3)cc2c1`, the growth in assay [1] was -57.5% (active); in assay [2] it was -69.3% (active); in assay [3], -91% (active); in assay [4], -81.9% (active); in assay [5], -55.7% (active); in assay [6], -92.2% (active). For the same molecule, the values for the growth in assay [7] and in assay [8] were -86.7% (active) and -62.3% (active), respectively.

Consider `Cc1c(O)cc(-c2cnc(Nc3ccccc3)s2)c(O)c1C`, for which the growth is 68.6% in assay [1]; 91.8% in assay [2]; 101% in assay [3]; 104% in assay [4]; 82.2% in assay [5]; 97.8% in assay [6]. Also, the growth in assay [7] was 118%; in assay [8] it was 95.9%.

For `CC(C)=CCC[C@](C)(O)[C@H]1CC[C@]2(C)[C@@H]1CC[C@@H]1[C@@]3(C)C/C(=C/c4ccco4)C(=O)C(C)(C)[C@@H]3CC[C@]12C`, the growth was 97.8% in assay [1]; 98.1% in assay [2]; 97.4% in assay [3]; 99.1% in assay [4]; 97.2% in assay [5]; 97.4% in assay [6]. Further, the growth in assay [7] is 105%; in assay [8], 106%.

On to `N#Cc1nc(-c2ccc(F)cc2)oc1S(=O)(=O)N1CCOCC1`, for which the growth in assay [1] is -6.45% (active); in assay [2] it was 98.5%; in assay [3], 79.8%; in assay [4], -77.9% (active); in assay [5], 30.4%; in assay [6] it was -18.4% (active). For the same molecule, the growth in assay [7] was 106%; in assay [8] it was 102%.

Turning to `N#Cc1ccc(O)c(C2=NCC(c3cccc(Oc4ccccc4)c3)O2)c1` (configuration not stated), the growth was -12.5% (active) in assay [1]; 30.6% in assay [2]; 35.2% in assay [3]; 25.6% in assay [4]; 21.4% in assay [5]; 16.9% in assay [6]. For the same molecule, the growth was 43.7% in assay [7] and 21% in assay [8].

Regarding `O=C1c2c(c3c4ccccc4[nH]c3c3ccc4ccccc4c23)C(=O)N1CCN1CCNCC1`, the growth in assay [1] is 55.8%; in assay [2] it was 93.5%; in assay [3], 80.9%; in assay [4], -54.9% (active); in assay [5], 23%; in assay [6], -81.3% (active). The growth in assay [7] was 73.7%; in assay [8], 36.3%.

Consider `CCOC(=O)C#Cc1c(C(=O)OCC)nnn1Cc1ccc([N+](=O)[O-])cc1`, for which the growth in assay [1] is 23.8%; in assay [2] it was 80.2%; in assay [3], 75.2%; in assay [4], -40.5% (active); in assay [5], 6.62% (active); in assay [6], 43.4%. Further, the figures for the growth in assay [7] and in assay [8] were 81.1% and 92%, respectively.

Take `Nc1n[nH]c2cccc(C#Cc3cccc(C(=O)Nc4cc(C(F)(F)F)cc(C(F)(F)F)c4)c3)c12`: the growth in assay [1] is 73.9%; in assay [2] it was 98.6%; in assay [3], 47.6%; in assay [4] it was 78.6%; in assay [5], 65.5%; in assay [6] it was 35.3%. Further, the growth in assay [7] is 80.3%; in assay [8], 43.9%.

As for `O=C(CN1C(=O)S/C(=C\c2ccccc2)C1=O)Nc1ncc(Cc2ccccc2Cl)s1`, the growth was 88.1% in assay [1]; 113% in assay [2]; 93.6% in assay [3]; 105% in assay [4]; 92.7% in assay [5]; 94.5% in assay [6]. Besides, the growth is 105% in assay [7] and 102% in assay [8].

Regarding `O=C(/C=C/c1cccs1)Nc1ncc(Cc2ccccc2F)s1`, the growth in assay [1] was 23.8%; in assay [2] it was 52.3%; in assay [3], -64.4% (active); in assay [4], 24.5%; in assay [5], 17.1%; in assay [6], 28.6%. The growth is 44.4% in assay [7] and 16.7% in assay [8].

Take `COC(=O)[C@@H](CCCCNC(=O)[C@]12CCC(C)(C)C[C@@H]1C1=CC[C@@H]3[C@@]4(C)C/C(=C/c5ccco5)C(=O)C(C)(C)[C@@H]4CC[C@@]3(C)[C@]1(C)CC2)NC(=O)[C@]12CCC(C)(C)C[C@@H]1C1=CC[C@@H]3[C@@]4(C)C/C(=C/c5ccco5)C(=O)C(C)(C)[C@@H]4CC[C@@]3(C)[C@]1(C)CC2`: the growth was 94.7% in assay [1]; 106% in assay [2]; 93.9% in assay [3]; 112% in assay [4]; 104% in assay [5]; 100% in assay [6]. For the same molecule, the growth in assay [7] and in assay [8] was 103% in each case.

Consider `COc1ccc(NC(=O)c2sc3nc(C)c(C(=O)/C=C/c4ccccc4)cc3c2N)cc1`, for which the growth in assay [1] is 57.7%; in assay [2], 50%; in assay [3] it was 15.7%; in assay [4], 2.56% (active); in assay [5] it was 14.9%; in assay [6], 12.3%. For the same molecule, the growth is 25.2% in assay [7] and 18.7% in assay [8].

With `COc1ccc2c(c1OC)CO[C@@H]2[C@H]1c2c(cc3c(c2OC)OCO3)CCN1S(=O)(=O)c1cn(C)cn1`, the growth is 33.4% in assay [1]; 38.2% in assay [2]; -27.3% (active) in assay [3]; 25.4% in assay [4]; 16.9% in assay [5]; 14.4% in assay [6]. Moreover, the growth is 11.7% in assay [7] and 11.3% in assay [8].

On to `C/C(Cc1ccc(Cl)cc1)=C(\c1ccc(O)cc1)c1ccc(Cl)cc1`, for which the growth was 82.1% in assay [1]; 98.1% in assay [2]; 93% in assay [3]; 95.4% in assay [4]; 102% in assay [5]; 71.6% in assay [6]. The results for the growth in assay [7] and in assay [8] were 91.9% and 88.6%, respectively.

In the case of `Nc1nc2ccccc2c2c1S(=O)(=O)c1ccc(Cl)cc1C2=O`, the growth was -0.213% (active) in assay [1]; 24.3% in assay [2]; 20.5% in assay [3]; 2.06% (active) in assay [4]; 9.68% (active) in assay [5]; 1.05% (active) in assay [6]. Moreover, the growth was 41.5% in assay [7] and 18.4% in assay [8].

Regarding `Cc1ccccc1/C=C/C(=O)c1cccc(OCCCOc2cccc(C(=O)/C=C/c3ccccc3C)c2)c1`, the growth is 73.2% [3 µM] in assay [1]; 96.7% [3 µM] in assay [2]; 97.7% [3 µM] in assay [3]; 93.3% [3 µM] in assay [4]; 13.5% [3 µM] in assay [5]; 38.2% [3 µM] in assay [6]. Also, the results for the growth in assay [7] and in assay [8] were 91.2% [3 µM] and 95.4% [3 µM], respectively.

Regarding `Cc1cccc(/C=C2\CN(C(=O)OC(C)(C)C)C/C(=C\c3cccc(C)c3)C2=O)c1`, the growth is 87.8% in assay [1]; 105% in assay [2]; 93.1% in assay [3]; 7.71% (active) in assay [4]; 23.2% in assay [5]; 11.2% in assay [6]. Moreover, the results for the growth in assay [7] and in assay [8] were 103% and 74.1%, respectively.

Take `CC(O)(c1ccccc1)C(c1ccccc1)C1CCCCN1` (configuration not stated): the growth in assay [1] is 94.2%; in assay [2] it was 35.6%; in assay [3], 99.1%; in assay [4], 103%; in assay [5] it was 110%; in assay [6], 97.3%. The growth in assay [7] was 107%; in assay [8], 104%.

As for `Cc1cn(-c2cc(NC(=O)c3cccc(C#Cc4cccc5[nH]nc(N)c45)c3)cc(C(F)(F)F)c2)cn1`, the growth in assay [1] was 39.2%; in assay [2], 30.3%; in assay [3], 36.1%; in assay [4] it was 44.1%; in assay [5] it was 34.2%; in assay [6], 23.5%. The growth in assay [7] is 39.1%; in assay [8], 20.6%.

In the case of `CSc1nc2ncc([N+](=O)[O-])c(=O)n2[nH]1`, the growth in assay [1] is 99.8%; in assay [2] it was 104%; in assay [3] it was 100%; in assay [4] it was 101%; in assay [5], 96.5%; in assay [6], 105%. In addition, the growth in assay [7] was 107%; in assay [8], 103%.

Take `Oc1c(Br)cc(Br)c2ccc(Cn3cc(-c4ccccc4C(F)(F)F)nn3)nc12`: the growth in assay [1] is 83.8%; in assay [2] it was 107%; in assay [3] it was 93.1%; in assay [4], 73.5%; in assay [5], 71.5%; in assay [6], 49.1%. The growth in assay [7] is 110%; in assay [8], 100%.

Source of the values: PubChem BioAssay (NCI).
